Assay [1] can be described thus: qHTS assay for small molecule agonists of the p53 signaling pathway (AID 651631; calls by dose curve; further: nearly all actives have a fitted effect of over 15% in size). The essentials: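 HCT-116 cells carrying a stable p53 response element–beta-lactamase reporter were plated, rested 5 h at 37 °C, then exposed to compound in DMSO for 16 h at 37 °C; reporter activity was read as FRET substrate fluorescence after 2 h at room temperature.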
The nature of assay [2]: qHTS assay for small molecules that induce genotoxicity in human embryonic kidney cells expressing luciferase-tagged ATAD5 (AID 651632). Further: nearly all actives have a fitted effect of over 15% in size. Put shortly:
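ATAD5-luc HEK293T, 2,000 cells/well; cpd or DMSO pin-transferred; 16 hr, 37C/5% CO2; Amplite 30 min RT; luminescence.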
(Quantitative high-throughput screening tests each substance at several concentrations.)

A short description of assay [3]: qHTS assay for small molecule agonists of the p53 signaling pathway - cell viability (AID 651633; calls by dose curve; further: nearly all actives have a fitted effect of over 30% in size). The essentials:
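Viability counter-read: CellTiter-Glo luminescence (30 min, room temperature) in the same p53RE-bla plates. These plates had been exposed to compounds for 16 h at 37 C.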

Assay [4] can be described thus: qHTS assay for small molecules that induce genotoxicity in human embryonic kidney cells expressing luciferase-tagged ATAD5 - cell viability (AID 651634; calls by dose curve; further: nearly all actives have a fitted effect of over 25% in size). Put shortly: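 Fluorescence from CellTiter-Fluor, reporting protease activity within live cells, served as the viability read-out. HEK293T cells carrying luciferase-tagged ATAD5 had been treated with compound for 15.5 hr at 37C.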

The nature of assay [5]: qHTS assay for small molecule disruptors of the mitochondrial membrane potential - cell viability (AID 720634; calls by dose curve;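 further: human HepG2 liver cancer cells; nearly all actives have a fitted effect of over 20% in size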). Put shortly:
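Cells: HepG2, 2,000/well, attached overnight. Compound 1 hr, 37 C/5% CO2. +m-MPI dye, +CellTiter-Glo 30 min RT. Readout: luminescence (ATP).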

Assay [6] is described as follows: qHTS assay for small molecule disruptors of the mitochondrial membrane potential (AID 720635). Further: potency means the concentration at half of the fitted maximal effect. Put shortly: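 Mitochondrial membrane potential tracked with Mito-MPS dye, red aggregates (ex 540/em 590 nm) against green monomers (ex 490/em 535 nm). Compound treatment 1 hr at 37C, dye 30 min in HepG2.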
Assay [7] is described as follows: qHTS assay to test for compound auto fluorescence at 590 nm (red) in HepG2 cells (AID 720674). Put shortly:
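We screened compounds on adherent HepG2 cells, incubating them for an hour at 37 C in 5% CO2 before reading emission at 590 nm under 540 nm excitation; values reflect equivalence to Rose Bengal sodium fluorescence.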

Assay [8] is described as follows: qHTS assay to test for compound auto fluorescence at 535 nm (green) in HepG2 cells (AID 720675).
The nature of assay [9]: qHTS assay to test for compound auto fluorescence at 460 nm (blue) in HEK293 cells (AID 720678). Put shortly: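 Cells were seeded and left to adhere for 4-5 hr at 37C. Compounds were then pin-transferred. After an overnight incubation at 37C under 5% CO2, intrinsic fluorescence at 405/460 nm was measured and referenced to triamterene.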
A short description of assay [10]: qHTS assay to test for compound auto fluorescence at 590 nm (red) in HEK293 cells (AID 720679). Put shortly:
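Each well held 2,000 HEK293 cells in medium containing 10% dialyzed FBS. Following 4-5 hr attachment at 37C, 23 nL test compound or DMSO was added; plates sat overnight, and red fluorescence (540/590nm) was recorded.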

Assay [11] in a line: qHTS assay to test for compound auto fluorescence at 535 nm (green) in HEK293 cells (AID 720680).
The nature of assay [12]: qHTS assay to test for compound auto fluorescence at 460 nm (blue) in HEK293 cell free culture (AID 720681). The essentials: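 Blue fluorescence (Ex 405/Em 460 nm, triamterene-equivalent) was read immediately after pin transfer of compound or DMSO into medium (DMEM, 10% FBS) without cells.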
The nature of assay [13]: qHTS assay to test for compound auto fluorescence at 535 nm (green) in HEK293 cell free culture (AID 720682). The essentials:
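Read-out: 485/535 nm fluorescence intensity, calibrated against fluorescein. Medium only (DMEM + 10% FBS, no cells); test compound or DMSO vehicle added by pintool before plate reading.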

Assay [14] is described as follows: qHTS assay to test for compound auto fluorescence at 590 nm (red) in HEK293 cell free culture (AID 720683). The essentials:
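Red-channel autofluorescence of compounds in culture medium (DMEM, 10% FBS), no cells, measured at 540/590 nm. Rose Bengal sodium is the reference fluorophore for equivalence.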

Assay [15] can be described thus: qHTS assay to test for compound auto fluorescence at 590 nm (red) in HepG2 cell free culture (AID 720684). The essentials:
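Plate contents were MEM with 10% FBS plus test compound or DMSO, no cells. Fluorescence was recorded with 540 nm excitation and 590 nm emission.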

The nature of assay [16]: qHTS assay to test for compound auto fluorescence at 460 nm (blue) in HepG2 cell free culture (AID 720685). The essentials:
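Compound (23 nL) or DMSO pinned into cell-free MEM with 10% FBS; blue fluorescence read at 405/460 nm excitation/emission, expressed as auto-fluorescence equivalency to triamterene.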

Assay [17] can be described thus: qHTS assay to test for compound auto fluorescence at 460 nm (blue) in HepG2 cells (AID 720687). The essentials: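 Blue-channel autofluorescence (Ex/Em 405/460 nm, triamterene-equivalent) was measured after 1 hr compound exposure at 37 C, 5% CO2. Cells were HepG2, plated overnight at 37 C in MEM plus 10% FBS.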
Assay [18] deals with Glucocorticoid receptor (Homo sapiens) (UniProt P04150). Briefly: qHTS assay to identify small molecule agonists of the glucocorticoid receptor (GR) signaling pathway (AID 720691; active means well fitted activation curve with a large enough effect in the signal ratio in the repeat runs, not every such curve was filed as active; the % refers to the signal ratio). Conditions: GR-bla HeLa, beta-lactamase reporter ratio, 18 h; activation: at 62.4 µM (top of the series) unless noted. Put shortly: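 Fluorescence intensity from LiveBLAzer B/G FRET substrate (2 h, room temperature) reports beta-lactamase expression driven by the glucocorticoid response element in GR-bla HeLa cells after 18 h compound exposure at 37 C.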
Chain of Glucocorticoid receptor (Homo sapiens) (P04150 whole entry, looked up): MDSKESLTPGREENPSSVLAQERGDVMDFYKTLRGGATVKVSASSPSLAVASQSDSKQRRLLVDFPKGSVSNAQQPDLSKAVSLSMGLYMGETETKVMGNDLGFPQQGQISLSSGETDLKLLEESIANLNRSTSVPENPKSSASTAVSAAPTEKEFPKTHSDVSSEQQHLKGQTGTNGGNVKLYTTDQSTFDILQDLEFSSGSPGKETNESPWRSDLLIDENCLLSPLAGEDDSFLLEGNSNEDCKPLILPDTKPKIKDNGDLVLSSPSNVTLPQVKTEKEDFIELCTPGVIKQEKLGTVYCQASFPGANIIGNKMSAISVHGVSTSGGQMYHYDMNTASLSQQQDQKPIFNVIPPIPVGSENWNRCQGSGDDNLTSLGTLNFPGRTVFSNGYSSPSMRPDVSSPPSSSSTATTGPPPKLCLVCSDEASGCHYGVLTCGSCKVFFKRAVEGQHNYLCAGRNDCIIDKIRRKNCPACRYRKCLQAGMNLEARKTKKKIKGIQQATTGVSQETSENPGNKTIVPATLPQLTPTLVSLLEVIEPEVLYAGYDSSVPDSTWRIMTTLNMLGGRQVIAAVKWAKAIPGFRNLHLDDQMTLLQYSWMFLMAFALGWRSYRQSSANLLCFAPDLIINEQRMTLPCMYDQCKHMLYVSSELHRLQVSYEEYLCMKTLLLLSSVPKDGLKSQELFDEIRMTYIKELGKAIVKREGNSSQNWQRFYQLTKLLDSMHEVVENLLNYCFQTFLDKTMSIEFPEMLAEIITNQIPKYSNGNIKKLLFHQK

The nature of assay [19]: qHTS assay to test for compound auto fluorescence at 535 nm (green) in HepG2 cell free culture (AID 720686).
Assay [20] deals with Glucocorticoid receptor (Homo sapiens) (UniProt P04150). Briefly: qHTS assay to identify small molecule antagonists of the glucocorticoid receptor (GR) signaling pathway (AID 720692; active means well fitted inhibition curve with a large enough effect in the signal ratio in the repeat runs, not every such curve was filed as active; the % refers to the signal ratio). The essentials: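 HeLa GR-bla cells; cmpd + dex 5 nM final, 18 h 37 C; LiveBLAzer B/G FRET substrate 2 h RT; fluorescence intensity read. Antagonist mode, qHTS.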

The structures appear in SMILES notation. Values without a mark were called inactive. Records with an inconclusive call do not appear. Activity calls are given as the source filed them. Unless noted, the call rests on the fitted dose curve; in most records, active means well fitted curve in the direction sought with a large enough effect in the repeat runs; inconclusive means weak or mixed curves; inactive means no such curve, though single readings can be large; an effect the other way counts as inactive or inconclusive.
On the % scale 0 is the no-effect control and ±100 the full control effect.

Consider `CCCCC(CC)CN1C(=O)C2C3C=CC(C3)C2C1=O` (stereo not given), for which the Potency entry in assay [1], in assay [2], in assay [3], in assay [4], in assay [5] and in [7] was “inactive” in each case. Also, the Potency entry in assay [8], in assay [10], in assay [14], in assay [15] and in [18] was “inactive” throughout. The Potency in assay [6] was 6.11 µM (active). Moreover, the call in [9], in [11], in assay [12], in assay [13], in assay [16] and in [17] was inactive.

Regarding `CCCCC(CC)COC(=O)COc1ccc(Cl)cc1Cl` (stereo not given), the Potency entry in [1], in assay [2], in [3], in assay [4], in assay [5] and in assay [6] was “inactive” throughout. For the same compound, the Potency result in assay [7], in assay [8], in [10], in [14], in assay [15] and in [19] was “inactive” throughout. Besides, the Potency result in assay [18] and in assay [20] was “inactive” each time. Further, the call in assay [9], in [11], in assay [12], in [13], in assay [16] and in [17] was inactive.

Consider `C=CCOC(=O)CCC1CCCCC1`, for which the Potency entry in [1], in assay [2], in assay [3], in assay [4], in [5] and in assay [6] was “inactive” each time. Further, the Potency result in [7], in assay [8], in [15], in assay [19], in assay [18] and in assay [20] was “inactive” throughout. Also, the result in assay [9], in assay [11], in assay [12], in assay [13], in assay [16] and in [17] was inactive.

Take `O=C(O)CNCC(=O)O`: the activation in [1] is -5.9% [at 8.3 µM]; in assay [2], 0.678% [at 8.08 µM]; in assay [18] it was -1.96% [at 6.9 µM]. Besides, the values for the activity change, negative = cytotoxicity in assay [3] and in assay [5] were 6.66% [at 8.08 µM] and -5.3% [at 8.08 µM], respectively. Further, the activity, negative = cytotoxicity in assay [4] is 24.8% [at 8.08 µM]. For the same compound, in [6], the ratio activity, negative = MMP loss was 15% [at 8.08 µM]. Further, the fluorescence, relative to Rose Bengal in assay [7] was -0.419% [at 3.72 µM]. Further, the fluorescence, % of fluorescein control was -0.0488% [at 3.72 µM] in [8] and -0.0374% [at 3.72 µM] in assay [19]. The fluorescence, % of triamterene in assay [9] is -0.267% [at 3.72 µM]. For the same compound, the fluorescence, % of fluorescent control in assay [10] was -0.0175% [at 3.72 µM]; in assay [12] it was -0.259% [at 3.72 µM]; in assay [14] it was -0.223% [at 3.72 µM]; in assay [16], -0.156% [at 3.72 µM]; in assay [17], -0.0767% [at 3.72 µM]. The fluorescence, % of fluorescein in assay [11] is -0.0204% [at 3.72 µM]. In addition, the activity change in assay [13] is -0.144% [at 3.72 µM]. Moreover, the fluorescence, % of Rose Bengal in assay [15] is -0.109% [at 3.72 µM].

Turning to `CNC(=O)CN(CCN(CCN(CC(=O)[O-])CC(=O)NC)CC(=O)[O-])CC(=O)[O-].O.[Gd+3]`, the Potency entry in [1], in [2], in [3], in assay [4], in assay [5] and in assay [6] was “inactive” each time. In addition, the Potency entry in assay [7], in [8], in [10], in assay [14], in assay [15] and in [19] was “inactive” throughout. Also, the Potency entry in assay [18] and in assay [20] was “inactive” throughout. The compound was classed as inactive in assay [9], in assay [11], in assay [12], in assay [13], in [16] and in assay [17].

On to `O=C(NCCO[N+](=O)[O-])c1cccnc1`, for which the Potency result in assay [1], in assay [2], in [3], in assay [4], in [5] and in [6] was “inactive” throughout. The Potency result in assay [7], in [8], in [10], in [14], in assay [15] and in assay [19] was “inactive” in each case. In addition, the Potency entry in assay [18] and in assay [20] was “inactive” each time. For the same compound, the call in assay [9], in assay [11], in assay [12], in [13], in assay [16] and in assay [17] was inactive.

For the origin of these results see PubChem BioAssay (Tox21).
